VDR inh – blocks the human vitamin D receptor | P11473 | VDR-SRC2-3 peptide fluorescence polarization, 2 h | Potency, µM, usual class: inhibitors | 400,000 compounds, 0.93% hits | AID 504847
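Two reagent solutions held at 4 deg C in the dark were dispensed, compounds pinned at 23 nl, and the mixture incubated 2 h at room temperature. Read-out: fluorescence polarization of VDR–SRC2-3 peptide binding.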
EPAC2 agonist – agonists of human EPAC2 (RAPGEF4). Q8WZA2. EPAC2 activation, biochemical qHTS; response scale: 100% = 6.5 mM cAMP response. Potency, µM (top dose mostly 154 µM), hits mostly activators. 360,000 compounds, 0.079% hits; further: nearly all actives have a fitted effect of over 50% in size
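Compounds were titrated in qHTS against a Rap1B-BODIPY-GDP (250 nM) complex with EPAC2 (100 nM) and GDP (50 uM). BODIPY-GDP release tracked at 480/540 nm over 30 min at room temperature, normalized to 6.5 mM cAMP.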
EPAC2 antag – blocks human EPAC2 exchange factor; Q8WZA2; Potency, µM (series often up to 114 µM), hits mostly inhibitors; AID 720708; 360,000 compounds, 0.18% hits; EPAC2 GEF exchange of Rap1B-BODIPY-GDP, fluorescence; further: nearly all actives have a fitted effect of over 45% in size
USP1-UAF1 inh – USP1/UAF1 (human) deubiquitinase inhibition; 390,000 compounds, 0.23% hits; Potency, µM (titrated, usually from 57.1 µM), actives largely listed as inhibitors; recombinant USP1/UAF1, Ub-Rhodamine cleavage fluorescence; further: nearly all actives have a fitted effect of over 60% in size
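In this screen, compounds sit with the deubiquitinase complex (1nM) for 15 min at room temperature before Ub-Rho is added at 150nM final. Fluorescence rise is then followed for 6 reads every 60 seconds.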
EPAC1 antag – EPAC1 (human) antagonism; 360,000 compounds, 0.14% hits; EPAC1 GEF assay, Rap1b-BODIPY-GDP exchange fluorescence; O95398; Potency, µM (series often up to 115 µM), most hits filed as inhibitors; further: nearly all actives have a fitted effect of over 50% in size
EPAC1 agonist – activates human EPAC1 exchange factor; 360,000 compounds, 0.073% hits; Potency, µM (top dose mostly 154 µM), usual class: activators; AID 720707; O95398; EPAC1 agonist qHTS, biochemical assay; response scale: 100% = response to 6.5 mM cAMP; further: nearly all actives have a fitted effect of over 60% in size
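Nucleotide exchange by EPAC1 (100 nM) on Rap1B–BODIPY-GDP (250 nM) in the presence of 50 uM GDP is tracked fluorescently at 480/540 nm over 30 min. Signals are normalized to a 6.5 mM cAMP control.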
USP1-UAF1 confirm – validation of human USP1/UAF1 inhibitors; shares compounds with VDR inh; Ub-Rhodamine cleavage, fluorescence kinetic read; Potency, µM (titrated, usually from 114 µM), hits mostly inhibitors; 50 compounds, 50% hits
VDR confirm – inhibits human vitamin D receptor, primary hit validation; shares compounds with VDR inh; VDR-coactivator inhibition assay, qHTS confirmation; Potency, µM, actives largely listed as inhibitors; 840 compounds, 89% hits; AID 602199
VDR FP – VDR (human) coactivator binding inhibition, fluorescein polarization | shares compounds with VDR inh | VDR-coactivator binding, fluorescein fluorescence polarization | Potency, µM (series often up to 57.1 µM), actives largely listed as inhibitors | 840 compounds, 48% hits | AID 602200
VDR bla – confirmation of human vitamin D receptor inhibitors in reporter cells | shares compounds with VDR inh | VDR beta-lactamase reporter cells, FRET ratio; cells co-treated with VDR agonist LG190178 | Potency, µM (highest dose often 46.1 µM), hits mostly inhibitors | 840 compounds, 23% hits
VDR cytotox – cytotoxic in counter-screen for VDR inhibitors | shares compounds with VDR inh | cytotoxicity counter-screen, cell viability, qHTS | Potency, µM (series often up to 48.3 µM), hits mostly cytotoxic | 840 compounds, 18% hits | AID 602204; further: nearly all actives have a fitted effect of over 75% in size
A number is an active result; – = inactive; ? = inconclusive; · = no result shown. The list is not random: actives were taken first. Their share in the collection is about 1.2%. The call rests on the fitted dose curve; in most records, active means well fitted curve in the direction sought with a large enough effect; inconclusive means small, poorly fitted or top-dose-only effect, or another doubt; inactive means no such curve, though single readings can be large; an effect the other way counts as inactive or inconclusive.

SMILES	VDR inh	EPAC2 agonist	EPAC2 antag	USP1-UAF1 inh	EPAC1 antag	EPAC1 agonist	VDR confirm	VDR FP	VDR bla	VDR cytotox	others
COc1cc(/C=C2\C(=O)ON=C2c2ccc(Cl)cc2)ccc1O	?	–	–	–	–	–	7.08	?	?	–
CCOC(=O)COc1ccc(Br)cc1/C=C/c1[nH]c(=O)[nH]c(=O)c1[N+](=O)[O-]	14µM	–	–	–	32µM	–	3.8	?	–	?
O=C1c2ccccc2CCC1CNCCc1ccc(O)cc1 (stereo unspecified)	2.8µM	·	·	·	·	·	14	28µM	?	?
CC(C)c1ccc(/C=N\NC(=O)c2ccc(Cn3cccn3)o2)cc1	–	–	–	–	–	–	·	·	·	·
c1ccc(OCc2nn3c(Cn4nnc5ccccc54)nnc3s2)cc1	?	–	–	–	–	–	22	8.9µM	–	–
CC/C=C/[C@@H](c1ccccc1)[C@H](C)C(O)CC(=O)SC(C)(C)C (stereo partly specified)	–	·	·	·	·	·	·	·	·	·
Cc1ccc(S(=O)(=O)O)cc1C	–	·	·	·	·	·	·	·	·	·
Cc1ccc(CNC(=O)C(C)n2c(=O)cc(-c3ccccc3)c3c(C)nn(C)c32)cc1 (stereo unspecified)	–	·	·	–	·	·	·	·	·	·
[O-]/[N+](=C/c1ccc(F)cc1)c1ccc(Cl)cc1	32µM	–	–	–	–	–	24	?	–	–
CCc1ccc(S(=O)(=O)Nc2ccc(O)c3ccccc23)cc1	?	–	–	–	–	–	3	8.9µM	?	?
CCCn1c(CN2CCN(c3ccc(OC)cc3)CC2)nc2c1c(=O)[nH]c(=O)n2C	–	·	·	–	·	·	·	·	·	·
O=S(=O)(/N=C(\Sc1ccc(Cl)cc1)c1ccccc1)c1ccccc1	?	–	–	–	–	–	7.1	22µM	–	–
Nc1cc(=O)nc(SCC(=O)Nc2cccc(Cl)c2)n1CCc1ccccc1	–	·	·	–	·	·	·	·	·	·
CC(=O)OCOC(=O)CNc1ccccc1OCCOc1ccccc1NCC(=O)OCOC(C)=O	–	·	·	·	·	·	·	·	·	·
COc1ccc(OC)c(CNc2ncnc3c2nc2n3CCCC2)c1	–	·	·	–	·	·	·	·	·	·
O=C(CC1N=C2c3ccccc3N=C(SCc3ccc(Cl)cc3)N2C1=O)NCCc1ccccc1 (stereo unspecified)	–	·	·	–	·	·	·	·	·	·
COc1cccc([C@@H]2Oc3ccc(Br)cc3C(=O)[C@H]2OC(=O)NS(=O)(=O)c2ccc(F)cc2)c1	–	·	·	·	·	·	·	·	·	·
CCOc1ccc(Cl)cc1/C=C1/C(=O)ON=C1C	?	–	–	–	–	–	8.91	3.55µM	–	–
Cc1cc(O)c(C(=O)/C=C/c2ccc(C(C)C)cc2)c(=O)o1	?	–	–	–	–	–	6.3	?	?	–
CCOC(=O)c1nn(-c2ccccc2C)c(=O)c2c(N)scc12	35µM	–	–	?	–	–	?	?	–	–
CC(C)c1nn2c(=O)cc(COC(=O)c3ccccc3NC(=O)c3cccc(Cl)c3)nc2s1	–	·	·	–	·	·	·	·	·	·
COc1ccccc1CNC(=O)c1cccc(-c2ccccc2OC)n1	–	·	·	·	·	·	·	·	·	·
COC(C)(C)CCCC(C)C/C=C/C(C)=C/C(=O)O (stereo unspecified)	–	·	·	·	·	·	·	·	·	·
CC(=O)Nc1cccc(C(=O)/C=C/c2ccc(Br)cc2)c1	25.1µM	–	–	–	–	–	7.08	8.91µM	?	–
COC(=O)C(Cc1ccccc1)NC(=O)C(CC(C)C)NC(=O)OC(C)(C)C (stereo unspecified)	–	–	–	–	–	–	·	·	·	·
SMILES	VDR inh	EPAC2 agonist	EPAC2 antag	USP1-UAF1 inh	EPAC1 antag	EPAC1 agonist	VDR confirm	VDR FP	VDR bla	VDR cytotox	others
O=C1c2ccccc2CC[C@H]1CNCCc1ccc(O)cc1	3.5µM	·	·	·	·	·	?	?	–	–
O=C1/C(=C/c2cccnc2)CCC/C1=C\c1cccnc1	50µM	–	–	–	–	–	13	20µM	5.8µM	15µM
O=C(Cc1ccccc1)Nc1sc2c(c1C(=O)Nc1ccc(Cl)cc1)CCCC2	28µM	·	·	–	·	·	3.2	2.2µM	–	–
COc1cc(/C=C2/C(=O)ON=C2C)cc(Cl)c1O	89.1µM	–	–	–	–	–	26.7	–	–	–
CCCOc1ccc(/C=C2/C(=O)ON=C2C)cc1Cl	17.8µM	–	?	–	–	–	7.52	?	–	–
CCOc1ccc(/C=C/C(=O)c2c(O)c3ccccc3oc2=O)cc1	8.9µM	–	–	–	–	100µM	8.4	–	–	?
c1ccc(CCc2nn3c(Cn4nnc5ccccc54)nnc3s2)cc1	?	–	–	–	–	–	·	·	·	·
COc1ccc(CCNC(=O)c2ccc3c(c2)c(C)c(C)n3Cc2ccc(F)cc2)c(OC)c1OC	–	·	·	–	·	·	·	·	·	·
COc1cccc2c1C(=O)c1c(O)c3c(c(O)c1C2=O)C[C@](O)(C(C)=O)C[C@H]3O[C@@H]1C[C@H](N)[C@H](O)[C@H](C)O1	–	·	·	·	·	·	·	·	·	·	USP1-UAF1 confirm=18µM
Cc1ccc(SCc2nc(-c3ccc(C(=O)NCC(C)c4ccccc4)cc3)oc2C)cc1 (stereo unspecified)	–	·	·	–	·	·	·	·	·	·
O=C(/C=C/c1ccc(Br)cc1)c1ccc(NC2=NCCCS2)cc1	22µM	–	–	–	–	–	15	10µM	?	18µM
Nc1ccccc1NC(=O)c1ccc(CNC(=O)OCc2cccnc2)cc1	–	·	·	·	·	·	·	·	·	·
CCOc1ccc(/C=C/C(=O)c2c(O)cc(C)oc2=O)cc1	?	–	–	–	–	–	16	25µM	?	12µM
O=[N+]([O-])/C=C/c1cn(Cc2ccc(F)cc2)c2ccccc12	20µM	?	–	–	–	–	6.7	?	21µM	?
CC(C)c1cc(=O)oc2c3c4c(cc12)CCCN4CCC3	–	–	–	?	–	–	·	·	·	·

Screens from PubChem.
